101 compounds from PubChem BioAssay AID588342 (National Center for Advancing Translational Sciences (NCATS), 2011) can be followed below.

The structures appear in SMILES notation. Hit rate of the full screen: of about 360,000 compounds, about 25,000 (6.9%) were called active. Entries that show only a call come without a potency. Not shown: some 9% with an inconclusive outcome. Calls follow the shape of the dose curve; as a rule, active = well fitted inhibition curve with a large enough effect; inconclusive = small, poorly fitted or top-dose-only effect; inactive = flat fitted curve, though single readings scatter. Only a selection was taken, and actives are over-represented in it overall.
Potency is read from the fitted curve at half-maximal effect.

Chain of Luciferin 4-monooxygenase (Photinus pyralis) (P08659 whole entry, looked up): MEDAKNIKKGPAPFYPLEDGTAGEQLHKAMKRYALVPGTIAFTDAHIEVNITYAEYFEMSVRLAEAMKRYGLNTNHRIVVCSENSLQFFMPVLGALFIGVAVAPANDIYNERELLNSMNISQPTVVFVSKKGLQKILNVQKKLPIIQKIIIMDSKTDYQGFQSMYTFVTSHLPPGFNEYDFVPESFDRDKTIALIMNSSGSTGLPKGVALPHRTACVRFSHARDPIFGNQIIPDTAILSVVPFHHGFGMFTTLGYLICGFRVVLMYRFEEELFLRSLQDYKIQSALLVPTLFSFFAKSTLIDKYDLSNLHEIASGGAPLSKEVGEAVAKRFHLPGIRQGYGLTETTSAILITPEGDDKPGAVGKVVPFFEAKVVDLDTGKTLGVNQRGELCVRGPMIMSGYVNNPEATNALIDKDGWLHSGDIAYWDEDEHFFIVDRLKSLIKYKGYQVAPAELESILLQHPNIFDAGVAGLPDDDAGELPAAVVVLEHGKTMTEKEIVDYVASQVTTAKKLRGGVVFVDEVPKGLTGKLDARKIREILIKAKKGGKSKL

The assay concerns the target Luciferin 4-monooxygenase (Photinus pyralis) (UniProt P08659). The assay can be described thus: qHTS profiling assay for firefly luciferase inhibitor/activator using purifed enzyme and Km concentrations of substrates (counterscreen for miR-21 project). Also: nearly all actives have a fitted effect of over 55% in size. Conditions: purified FLuc, luminescence inhibition; series mostly up to 57.5 µM. An outline of the steps:
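Biochemical qHTS of compounds, final roughly 60 µM downward over six points, against 10 nM purified firefly luciferase using Km concentrations of substrates (10 uM D-luciferin, 10 uM ATP) in Tris acetate pH 7.5 buffer; luminescence output.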
In general terms: Quantitative high-throughput screening tests each substance at several concentrations.
As for `CC(C)(C)OC(=O)NCCCCCNC(=O)c1[nH]cnc1C(=O)Nc1nccs1`, the Potency entry was “inactive”.

As for `Cn1c(=O)sc2cc(NS(=O)(=O)c3ccc(C(C)(C)C)cc3)ccc21`, the Potency result is “inactive”.

For the compound `Cc1ccc(NC(=O)c2cccc(S(=O)(=O)N3CCCc4ccccc43)c2)nc1`, the Potency entry was “inactive”.

For the compound `N#CCC(=O)Nc1ccc(C(=O)OCC(=O)Nc2sc3c(c2C#N)CCCC3)cc1`, the Potency entry was “inactive”.

For `CN(C)c1cc(N)c2ccccc2n1` (tested in a mixture with another compound), the Potency result is “inactive”.

Regarding `CCOc1ccccc1CNC(=O)c1ccc(-n2c(C)cc3c2CCC(C)C3)cc1` (stereo unspecified), the Potency result is “inactive”.

For the compound `CCSc1nnc(NC(=O)c2ccc(C)cc2)s1`, the Potency is 2.69 µM (active).

With `CCN(CC)c1ccc(C(=O)Nn2c(C)nc3ccccc3c2=O)cc1`, the Potency result is “inactive”.

Take `CCc1ccc(-c2nc(SCC(=O)NC3CCCC3)n[nH]2)cc1`: the Potency was 19 µM (active).

`COc1ccc(CNC(=O)Cn2nnc(-c3ccccc3F)n2)cc1`: the Potency entry was “inactive”.

As for `CC(=O)Nc1ccc(NC(=O)CSc2nnc(C3CC3)n2-c2ccccc2)cc1`, the Potency entry was “inactive”.

In the case of `Cc1cc(CN(C)C(=O)c2cc(COc3ccc(C)c(C)c3)on2)n[nH]1`, the Potency was 2.39 µM (active).

Take `CCOc1ccccc1NC(=O)Cn1c(=O)n(-c2cccc(C)c2)c(=O)c2c1c1cc(OC)ccc1n2C`: the Potency result is “inactive”.

Consider `CCOc1ccc(-c2nc(C)sc2CC(=O)O)cc1`, for which the Potency result was “inactive”.

For `Cc1ccc(-n2nc3c(c2NC(=O)c2ccc4c(c2)OCO4)CSC3)c(C)c1`, the Potency result was “inactive”.

`COc1ccc(/C=C2\SC(=S)N(CC(=O)NNC(=O)c3ccncc3)C2=O)cc1`: the Potency is 5.36 µM (active).

In the case of `Cc1ccc2cc3cc(C(=O)N4CCCCCC4)oc3nc2c1`, the Potency was 2.69 µM (active).

Turning to `O=C(NCC(c1ccc(Cl)cc1)N1CCOCC1)c1ccccc1F` (stereo unspecified), the Potency result is “inactive”.

As to `Cc1ccc(Cl)cc1NC(=O)NC1COc2ccccc2C1` (stereo unspecified), the Potency result was “inactive”.

In the case of `CC(=O)Nc1ccc(S(=O)(=O)N2CCN(S(=O)(=O)c3cccs3)CC2)cc1`, the Potency result was “inactive”.

For `CC(C)OC(=O)CN1C(=O)C(=O)c2ccccc21`, the Potency entry is “inactive”.

As for `Cc1ccc(S(=O)(=O)N2CCN(C(=O)COC(=O)c3c(C)noc3C)CC2)c(C)c1`, the Potency entry is “inactive”.

In the case of `CSc1ncc(Cl)c(C(=O)Nc2ccc(S(=O)(=O)N3CCCC(C)C3)cc2)n1` (stereo unspecified), the Potency result is “inactive”.

Regarding `COc1ccc(C2C(=O)N(C3CCCCC3)CC(=O)N2Cc2ccccc2Cl)cc1OC` (stereo unspecified), the Potency result is “inactive”.

On to `O=C(NC(Cc1ccccc1)C(=O)N1CCCC(C(F)(F)F)C1)c1ccccc1` (stereo unspecified), for which the Potency entry was “inactive”.

For the compound `CCC1CCCCN1C(=O)Nc1cccc(NC(=O)N2CCCCC2CC)c1` (stereo unspecified), the Potency result was “inactive”.

Take `Cc1cc(N2CCN(c3cccc(C(F)(F)F)c3)CC2)n2nc(-c3ccccc3)nc2n1`: the Potency result was “inactive”.

For `COc1cc(OC)cc(-c2c(-c3ccc(F)cc3)c3cc(-c4ccc5cc[nH]c5c4)ccc3n2C)c1`, the Potency result was “inactive”.

As for `O=C(c1noc2c1CCCC2)N1CCc2ccccc2C1`, the Potency was 16.9 µM (active).

Consider `CCC(Sc1nc2n[nH]c(C)c2c(=N)n1-c1ccccc1Cl)C(=O)N(CC)CC` (stereo unspecified), for which the Potency result is “inactive”.

As to `COc1ccccc1CNC(=O)c1cc(=O)c2ccccc2o1`, the Potency result was “inactive”.

For `O=S(=O)(Nc1ccc2cn[nH]c2c1)c1ccccc1`, the Potency result was “inactive”.

As for `CCOC(=O)C1CCN(c2c(Nc3cc(C)cc(C)c3)c(=O)c2=O)CC1`, the Potency result was “inactive”.

On to `Cc1ccc(-c2nnc3c4ccccc4c(C)nn23)cc1NC(=O)c1cccc(Br)c1`, for which the Potency entry was “inactive”.

For `CSc1ccc(C2C(C(=O)Nc3ccccc3)=C(C)Nc3nc4ccccc4n32)cc1` (stereo unspecified), the Potency entry is “inactive”.

Consider `COc1ccc(/C=C2\SC(=S)N(CCC(=O)Nc3cccc(C(=O)O)c3)C2=O)cc1OC`, for which the Potency was 6.75 µM (active).

Regarding `Cn1c(=O)c2c(nc(NCCc3ccccc3)n2Cc2ccccc2Br)n(C)c1=O`, the Potency result was “inactive”.

Regarding `COc1ccc(NC(=O)C2CCCN(S(=O)(=O)c3c(C)[nH]c(=O)[nH]c3=O)C2)c(OC)c1` (stereo unspecified), the Potency result was “inactive”.

Take `COc1ccccc1C(CNC(=O)c1cccc(S(=O)(=O)Nc2ccc(F)cc2)c1)N(C)C` (stereo unspecified): the Potency result was “inactive”.

Consider `Cc1ccc(/C=N/NC(=O)Cn2nc(C)c(Br)c2C)o1`, for which the Potency entry is “inactive”.

For the compound `C/C(Cc1ccccc1)=N\NC(=O)CNC(=O)c1ccc2c(c1)OCCO2`, the Potency result was “inactive”.

In the case of `Cc1ccc(Nc2nc(CSc3nnc(-c4ccncc4)n3-c3ccccc3C)cs2)cc1`, the Potency was 21.3 µM (active).

As to `CC(C)Oc1ccc(S(=O)(=O)N2CCOCC2)cc1NC(=O)C1CCCC1`, the Potency result was “inactive”.

On to `COc1ccc(C)cc1NC(=O)C(=O)NCCc1sc(-c2cccc(C)c2)nc1C`, for which the Potency result was “inactive”.

Turning to `Cc1ccc(S(=O)(=O)Oc2ccc(/C=N/NC(=O)c3ccncc3)cc2)cc1`, the Potency entry was “inactive”.

Take `COc1ccc(C(=O)NC2CC2)cc1OC1CCN(Cc2cnn(C)c2)CC1`: the Potency result is “inactive”.

Turning to `CCOC(=O)CNC(=O)c1nn(-c2cccc(OC)c2)c(=O)c2ccccc12`, the Potency result is “inactive”.

As to `CCOc1ccc(-c2nnn(CC(=O)N3CCN(c4ccc(OC)cc4)CC3)n2)cc1OCC`, the Potency entry was “inactive”.

`CC1(NC(=O)CCS(=O)(=O)c2ccc(Cl)cc2)CCS(=O)(=O)C1` (stereo unspecified): the Potency result was “inactive”.

In the case of `O=C(/C(=C/c1cccc(Cl)c1)c1nc2ccccc2[nH]1)c1ccccc1`, the Potency entry is “inactive”.

Take `Cc1ccnc(N2CCCC(C(=O)NC3CC3)C2)n1` (stereo unspecified): the Potency entry is “inactive”.

Consider `CCOC(=O)/C=c1\s/c(=C\c2ccc(C#N)cc2)c(=O)n1CC(=O)Nc1cccc(C)c1C`, for which the Potency result is “inactive”.

Consider `Oc1ccc(-c2nncn2-c2ccccc2)cc1`, for which the Potency entry is “inactive”.

For the compound `O=C(NCCCNC(=O)c1ccccc1Cl)c1cnccn1`, the Potency entry was “inactive”.

As for `CCn1nc(C(=O)NNC(=O)C2CSC3(C)CCC(=O)N23)c2ccccc2c1=O` (stereo unspecified), the Potency entry was “inactive”.

For `COCCn1c(SCC(=O)Nc2cc(Cl)ccc2OC)nc2c(c1=O)SC(C)C2` (stereo unspecified), the Potency entry was “inactive”.

Consider `CCOC(=O)c1cc(OC(=O)c2ccccc2Cl)n(-c2ccccc2)n1`, for which the Potency result was “inactive”.

Turning to `COc1cc(C(=O)N(Cc2ccc(C(C)C)cc2)C2CCS(=O)(=O)C2)cc(OC)c1OC` (stereo unspecified), the Potency entry is “inactive”.

For the compound `Cc1cccc(OCCSc2nc3ccccc3n2CC(=O)N2CCCCC2)c1C`, the Potency result is “inactive”.

In the case of `COc1cccc(N2CC(NC(=O)c3ccc4ccccc4c3)CC2=O)c1` (stereo unspecified), the Potency entry is “inactive”.

For `Cc1ccccc1C(=O)Nc1ccccc1NC(=O)c1ccccc1C`, the Potency entry is “inactive”.

On to `COc1ccccc1C(=O)NC(=S)Nc1ccccc1N1CCCCC1`, for which the Potency entry was “inactive”.

In the case of `Cc1ccc(SCC(=O)c2cc(C)c(OC(=S)N(C)C)c(C)c2)cc1`, the Potency was 8.49 µM (active).

For `COC(=O)c1c(NC(=O)C(C)Oc2ccc(Cl)c(C)c2)sc(C)c1C` (stereo unspecified), the Potency entry is “inactive”.

With `O=C(CSc1ccccc1)Nc1cccc(S(=O)(=O)N2CCOCC2)c1`, the Potency result was “inactive”.

In the case of `CCOc1ccc(NC(=O)c2cc3c(=O)n(Cc4cccs4)ccc3nc2C)cc1`, the Potency entry was “inactive”.

Take `CCOc1ccc(C2C(=O)N(C3CCCCC3)CC(=O)N2CCC2=CCCCC2)cc1OC` (stereo unspecified): the Potency result was “inactive”.

As to `COc1cc(OC)c(NC(=O)c2cnc(N3CCCC3)nc2C)cc1Cl`, the Potency entry is “inactive”.

As for `Cc1[nH]c2ccccc2c1SCC(=O)Nc1nccs1`, the Potency is 23.9 µM (active).

On to `CCCn1c(NCc2ccc(N(CC)CC)cc2)nc2ccccc21`, for which the Potency result was “inactive”.

Turning to `CC(=O)N(C1=C(Cl)C(=O)c2ccccc2C1=O)c1ccc(C(=O)O)cc1`, the Potency is 1.69 µM (active).

Regarding `CC1CCC(N2CC(=O)N(CCC3=CCCCC3)C(c3ccc(F)cc3)C2=O)CC1` (stereo unspecified), the Potency entry is “inactive”.

As for `Cc1ccc(C(=O)Nc2ccc(OCc3cc(=O)n4c(C)csc4n3)cc2)cc1`, the Potency result is “inactive”.

For the compound `Cc1ccn2cc(-c3nonc3C)cc2c1`, the Potency was 26.9 µM (active).

In the case of `CCN(CC)CCn1c(/N=C/c2cc(Br)ccc2O)nc2ccccc21`, the Potency entry is “inactive”.

`O=C1N/C(=C/c2cccs2)C(=O)N1Cc1ccc(F)cc1`: the Potency entry was “inactive”.

Turning to `COc1ccc(-c2c(C#Cc3ccccc3)c3ccccc3n2C)cc1`, the Potency was 12 µM (active).

For the compound `Nc1c(NCCc2ccccc2)c2ccccc2oc1=O`, the Potency result is “inactive”.

`N#Cc1cccc(OC(=O)c2ccc3c(=O)n4c(nc3c2)CCC4)c1`: the Potency result was “inactive”.

Regarding `N=C1C(c2nc3ccccc3s2)=C(O)CN1NC(=O)c1ccc([N+](=O)[O-])cc1`, the Potency was 13.5 µM (active).

Take `CC(=O)N(C)c1ccc(NC(=O)Nc2cccc3ccccc23)cc1`: the Potency was 8.49 µM (active).

`COc1ccc(NC(=O)N2CCCn3nc(C)cc32)cc1OC`: the Potency entry is “inactive”.

With `O=C(NCc1ccco1)c1sc2cccc(F)c2c1Cl`, the Potency result was “inactive”.

On to `CCOc1ccc(C(=O)Nc2nccs2)cc1[N+](=O)[O-]`, for which the Potency result was “inactive”.

Turning to `Cc1ccc(NC(=O)Nc2cccnc2)cc1`, the Potency was 10.7 µM (active).

Regarding `CC(OC(=O)Cc1ccc(F)cc1)C(=O)N1CCc2ccccc21` (stereo unspecified), the Potency result is “inactive”.

Take `Cc1ccc(C2CC(c3cccc(C)c3)n3nc(N)nc3N2)cc1` (stereo unspecified): the Potency result was “inactive”.

Consider `O=C(NCCc1ccccc1)c1ccc2c(c1)N(Cc1ccccc1)CCS2`, for which the Potency entry is “inactive”.

With `COc1ccccc1NC(=O)COc1ccc(C(=O)OCC(=O)N(C(C)C)C(C)C)cc1OC`, the Potency result is “inactive”.

As for `CC(=O)Nc1cccc(C(=O)OCC(=O)c2ccc3c(c2)OCO3)c1`, the Potency was 0.135 µM (active).

As for `Cc1ccc(S(=O)(=O)N2CCC(C(=O)Nc3cc(C)ccc3C)CC2)cc1`, the Potency result was “inactive”.

As for `Cc1cc(N=Nc2ccc3ccccc3c2)ccc1O`, the Potency is 1.35 µM (active).

Consider `COc1ccc(NC(=O)CN(C)C(=O)CNC(=O)C2CCCCC2)cc1`, for which the Potency result is “inactive”.

Regarding `COc1ccc(Nc2ncc(F)c(N3CCOCC3)n2)cc1`, the Potency was 2.39 µM (active).

Turning to `Cn1nnnc1SCC(=O)N1CCN(Cc2ccccc2)CC1`, the Potency result was “inactive”.

For `CC[n+]1c(C)n(-c2ccccc2)c2ccc(NC(C)=O)cc21`, the Potency result was “inactive”.

As for `COc1cc2cc(C(=O)N/N=C/c3cccc(OC)c3OC)[nH]c2cc1OC`, the Potency is 16.9 µM (active).

In the case of `Cc1cccc(COc2ccccc2/C=N/Nc2ccc([N+](=O)[O-])cc2)c1`, the Potency entry is “inactive”.

Consider `NS(=O)(=O)c1ccc(NC(=O)COC(=O)c2cc3ccccc3oc2=O)cc1`, for which the Potency entry was “inactive”.

`COc1ccc(NS(=O)(=O)c2ccc(NC(=S)NC(=O)/C=C/c3ccc(C)cc3)cc2)nn1`: the Potency entry is “inactive”.

Regarding `COc1cc(C(=O)NNC(=O)CN2C(=O)NC3(CCCC3)C2=O)cc(OC)c1OC`, the Potency entry is “inactive”.
